± gives the standard deviation.
Key:
Test in all cases: peptide microarray binding signal (635 nm), min-max normalized on array (fraction of array maximum); higher = stronger binding
Settings in all cases: peptide region: H4 1-13
[1] = biological target: T1, HaloTag-ATRX ADD domain (163-292)
T1 chain: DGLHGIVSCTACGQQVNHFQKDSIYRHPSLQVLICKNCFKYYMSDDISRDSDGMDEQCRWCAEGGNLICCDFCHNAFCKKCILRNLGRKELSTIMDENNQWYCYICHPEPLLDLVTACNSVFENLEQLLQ
How it was run: (§1)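 For each library, binding signal was taken as the triplicate-spot mean intensity and then min-max scaled. Spots of histone 13-mer peptide–cellulose conjugates on nitrocellulose, printed in triplicate with a Cy3 tracer, were probed for 1 h at 4°C with either biotin-labelled HaloTag reader fusions (10 nM to 1 μM) and streptavidin-Alexa Fluor 647 or rabbit histone antibodies (1:10,000 to 1:2,000) and anti-rabbit Alexa 647. Readout at 635 nm came from an Axon GenePix 4000B.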

[2] = biological target: HaloTag-ING2 PHD (mouse Ing2 200-280)
How it was run: as §1

[3] = biological target: anti-H3K4me3 antibody ab8580
How it was run: as §1

[4] = biological target: anti-H3K9me3 antibody ab8898
How it was run: as §1

[5] = peptide modifications: H4K5ac H4K12ac, binder concentration: 1:2,000 dilution
[6] = peptide modifications: H4K5ac H4K12ac, binder concentration: 1:10,000 dilution
[7] = peptide modifications: H4K5ac, binder concentration: 1:2,000 dilution
[8] = peptide modifications: H4K5ac, binder concentration: 1:10,000 dilution
[9] = peptide modifications: H4K8ac H4K12ac, binder concentration: 1:2,000 dilution
[10] = peptide modifications: H4K8ac H4K12ac, binder concentration: 1:10,000 dilution
[11] = peptide modifications: H4K8ac, binder concentration: 1:2,000 dilution
[12] = peptide modifications: H4K8ac, binder concentration: 1:10,000 dilution
[13] = peptide modifications: H4K12ac, binder concentration: 1:2,000 dilution
[14] = peptide modifications: H4K12ac, binder concentration: 1:10,000 dilution
[15] = peptide modifications: H4R3cit, binder concentration: 1:2,000 dilution
[16] = peptide modifications: H4R3cit, binder concentration: 1:10,000 dilution
[17] = peptide modifications: H4R3me1, binder concentration: 1:2,000 dilution
[18] = peptide modifications: H4R3me1, binder concentration: 1:10,000 dilution
[19] = peptide modifications: H4R3me2a, binder concentration: 1:2,000 dilution
[20] = peptide modifications: H4R3me2a, binder concentration: 1:10,000 dilution
[21] = peptide modifications: H4R3me2s, binder concentration: 1:2,000 dilution
[22] = peptide modifications: H4R3me2s, binder concentration: 1:10,000 dilution
[23] = peptide modifications: H4S1ph H4K5ac, binder concentration: 1:2,000 dilution
[24] = peptide modifications: H4S1ph H4K5ac, binder concentration: 1:10,000 dilution

## SGRGKGGKGLGKG [H4 1-13 S G R G Kac G G K G L G Kac G]
[1]; peptide modifications: H4K5ac H4K12ac, binder concentration: 50 nM
  peptide microarray binding signal: 0.00552 ± 0.00053
[1]; peptide modifications: H4K5ac H4K12ac, binder concentration: 500 nM
  peptide microarray binding signal: 0.0164 ± 0.0029
[2]; peptide modifications: H4K5ac H4K12ac, binder concentration: 10 nM
  peptide microarray binding signal: 0.00352 ± 0.00063
[2]; peptide modifications: H4K5ac H4K12ac, binder concentration: 100 nM
  peptide microarray binding signal: 0.00822 ± 0.0021
[3]; [5]
  peptide microarray binding signal: 0.000547 ± 0.00012
[3]; [6]
  peptide microarray binding signal: 0.00217 ± 0.00014
[4]; [5]
  peptide microarray binding signal: 0.00131 ± 0.00038
[4]; [6]
  peptide microarray binding signal: 0.00196 ± 8e-05

## SGRGKGGKGLGKG [H4 1-13 S G R G Kac G G K G L G K G]
[1]; peptide modifications: H4K5ac, binder concentration: 50 nM
  peptide microarray binding signal: 0.00201 ± 2.4e-05
[1]; peptide modifications: H4K5ac, binder concentration: 500 nM
  peptide microarray binding signal: 0.00524 ± 0.00032
[2]; peptide modifications: H4K5ac, binder concentration: 10 nM
  peptide microarray binding signal: 0.00197 ± 5.8e-05
[2]; peptide modifications: H4K5ac, binder concentration: 100 nM
  peptide microarray binding signal: 0.00659 ± 0.00054
[3]; [7]
  peptide microarray binding signal: 0.000585 ± 1.1e-05
[3]; [8]
  peptide microarray binding signal: 0.000571 ± 1.1e-05
[4]; [7]
  peptide microarray binding signal: 0.000302 ± 1.2e-05
[4]; [8]
  peptide microarray binding signal: 0.000404 ± 4.4e-06

## SGRGKGGKGLGKG [H4 1-13 S G R G K G G Kac G L G Kac G]
[1]; peptide modifications: H4K8ac H4K12ac, binder concentration: 50 nM
  peptide microarray binding signal: 0.00188 ± 7.5e-05
[1]; peptide modifications: H4K8ac H4K12ac, binder concentration: 500 nM
  peptide microarray binding signal: 0.00533 ± 0.00034
[2]; peptide modifications: H4K8ac H4K12ac, binder concentration: 10 nM
  peptide microarray binding signal: 0.00179 ± 0.0001
[2]; peptide modifications: H4K8ac H4K12ac, binder concentration: 100 nM
  peptide microarray binding signal: 0.00255 ± 6.4e-05
[3]; [9]
  peptide microarray binding signal: 0.00017 ± 6.4e-06
[3]; [10]
  peptide microarray binding signal: 0.000799 ± 1.7e-05
[4]; [9]
  peptide microarray binding signal: 0.000438 ± 8.5e-06
[4]; [10]
  peptide microarray binding signal: 0.000577 ± 1.2e-05

## SGRGKGGKGLGKG [H4 1-13 S G R G K G G Kac G L G K G]
[1]; peptide modifications: H4K8ac, binder concentration: 50 nM
  peptide microarray binding signal: 0.00248 ± 2.9e-05
[1]; peptide modifications: H4K8ac, binder concentration: 500 nM
  peptide microarray binding signal: 0.00481 ± 8.5e-05
[2]; peptide modifications: H4K8ac, binder concentration: 10 nM
  peptide microarray binding signal: 0.002626 ± 1.5e-05
[2]; peptide modifications: H4K8ac, binder concentration: 100 nM
  peptide microarray binding signal: 0.00546 ± 0.00011
[3]; [11]
  peptide microarray binding signal: 0.000434 ± 1.2e-05
[3]; [12]
  peptide microarray binding signal: 0.000628 ± 6.7e-06
[4]; [11]
  peptide microarray binding signal: 9.06e-05 ± 3.5e-06
[4]; [12]
  peptide microarray binding signal: 0.000346 ± 3.8e-06

## SGRGKGGKGLGKG [H4 1-13 S G R G K G G K G L G Kac G]
[1]; peptide modifications: H4K12ac, binder concentration: 50 nM
  peptide microarray binding signal: 0.00238 ± 2.8e-05
[1]; peptide modifications: H4K12ac, binder concentration: 500 nM
  peptide microarray binding signal: 0.00652 ± 0.001
[2]; peptide modifications: H4K12ac, binder concentration: 10 nM
  peptide microarray binding signal: 0.00251 ± 0.00023
[2]; peptide modifications: H4K12ac, binder concentration: 100 nM
  peptide microarray binding signal: 0.0056 ± 0.00073
[3]; [13]
  peptide microarray binding signal: 0.000302 ± 1.7e-05
[3]; [14]
  peptide microarray binding signal: 0.000799 ± 3.3e-05
[4]; [13]
  peptide microarray binding signal: 0.000121 ± 8.7e-06
[4]; [14]
  peptide microarray binding signal: 0.000577 ± 6.2e-06

## SGRGKGGKGLGKG [H4 1-13 S G Rcit G K G G K G L G K G]
[1]; peptide modifications: H4R3cit, binder concentration: 50 nM
  peptide microarray binding signal: 0.00524 ± 0.00048
[1]; peptide modifications: H4R3cit, binder concentration: 500 nM
  peptide microarray binding signal: 0.0149 ± 0.00041
[2]; peptide modifications: H4R3cit, binder concentration: 10 nM
  peptide microarray binding signal: 0.00209 ± 0.00016
[2]; peptide modifications: H4R3cit, binder concentration: 100 nM
  peptide microarray binding signal: 0.00468 ± 0.00014
[3]; [15]
  peptide microarray binding signal: 0.00104 ± 0.00043
[3]; [16]
  peptide microarray binding signal: 0.001997 ± 1.8e-05
[4]; [15]
  peptide microarray binding signal: 0.00199 ± 3.7e-05
[4]; [16]
  peptide microarray binding signal: 0.00161 ± 4.1e-05

## SGRGKGGKGLGKG [H4 1-13 S G Rme G K G G K G L G K G]
[1]; peptide modifications: H4R3me1, binder concentration: 50 nM
  peptide microarray binding signal: 0.00483 ± 0.00013
[1]; peptide modifications: H4R3me1, binder concentration: 500 nM
  peptide microarray binding signal: 0.00838 ± 0.0007
[2]; peptide modifications: H4R3me1, binder concentration: 10 nM
  peptide microarray binding signal: 0.00477 ± 0.00017
[2]; peptide modifications: H4R3me1, binder concentration: 100 nM
  peptide microarray binding signal: 0.0127 ± 0.0019
[3]; [17]
  peptide microarray binding signal: 0.00125 ± 0.00022
[3]; [18]
  peptide microarray binding signal: 0.0012 ± 1.2e-05
[4]; [17]
  peptide microarray binding signal: 0.000544 ± 6.8e-05
[4]; [18]
  peptide microarray binding signal: 0.00115 ± 2e-05

## SGRGKGGKGLGKG [H4 1-13 S G Rme2a G K G G K G L G K G]
[1]; peptide modifications: H4R3me2a, binder concentration: 50 nM
  peptide microarray binding signal: 0.0021 ± 9.6e-06
[1]; peptide modifications: H4R3me2a, binder concentration: 500 nM
  peptide microarray binding signal: 0.00305 ± 6.3e-05
[2]; peptide modifications: H4R3me2a, binder concentration: 10 nM
  peptide microarray binding signal: 0.00269 ± 4e-05
[2]; peptide modifications: H4R3me2a, binder concentration: 100 nM
  peptide microarray binding signal: 0.00404 ± 9.1e-05
[3]; [19]
  peptide microarray binding signal: 0.000227 ± 4.2e-06
[3]; [20]
  peptide microarray binding signal: 0.000856 ± 2.3e-05
[4]; [19]
  peptide microarray binding signal: 1.51e-05 ± 1.7e-07
[4]; [20]
  peptide microarray binding signal: 0.000577 ± 1.2e-05

## SGRGKGGKGLGKG [H4 1-13 S G Rme2s G K G G K G L G K G]
[1]; peptide modifications: H4R3me2s, binder concentration: 50 nM
  peptide microarray binding signal: 0.00304 ± 5.1e-05
[1]; peptide modifications: H4R3me2s, binder concentration: 500 nM
  peptide microarray binding signal: 0.0107 ± 0.0019
[2]; peptide modifications: H4R3me2s, binder concentration: 10 nM
  peptide microarray binding signal: 0.00161 ± 0.00016
[2]; peptide modifications: H4R3me2s, binder concentration: 100 nM
  peptide microarray binding signal: 0.00468 ± 0.0011
[3]; [21]
  peptide microarray binding signal: 0.000227 ± 2.2e-05
[3]; [22]
  peptide microarray binding signal: 0.00097 ± 4.3e-05
[4]; [21]
  peptide microarray binding signal: 0.000317 ± 3.5e-05
[4]; [22]
  peptide microarray binding signal: 0.000461

## SGRGKGGKGLGKG [H4 1-13 Sph G R G Kac G G K G L G K G]
[1]; peptide modifications: H4S1ph H4K5ac, binder concentration: 50 nM
  peptide microarray binding signal: 0.00348 ± 3.8e-05
[1]; peptide modifications: H4S1ph H4K5ac, binder concentration: 500 nM
  peptide microarray binding signal: 0.0117 ± 0.00091
[2]; peptide modifications: H4S1ph H4K5ac, binder concentration: 10 nM
  peptide microarray binding signal: 0.001373 ± 8.3e-06
[2]; peptide modifications: H4S1ph H4K5ac, binder concentration: 100 nM
  peptide microarray binding signal: 0.00269 ± 6.7e-05
[3]; [23]
  peptide microarray binding signal: 0.000208 ± 2.2e-06
[3]; [24]
  peptide microarray binding signal: 0.000856 ± 8.9e-06
[4]; [23]
  peptide microarray binding signal: 0.000362 ± 6.3e-06
[4]; [24]
  peptide microarray binding signal: 0.000692 ± 7.3e-06

Reference: the supplement of paper PMC4022240
